Compounds with a hit are over-represented: about 1.3% of the library has one in this group of screens.
rTrxR1 inhibitor = blocks rat thioredoxin reductase 1; O89049; recombinant rTrxR1, NADPH fluorescence consumption, selenite substrate; Potency, µM (titrated, usually from 114 µM), inactives show top-dose activity change, negative = inhibition, usual class: inhibitors; 390,000 compounds, 1% hits; AID 588453; note: potency is the fitted concentration of half-maximal effect; nearly all actives have a fitted effect of over 65% in size
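Rat TrxR1 (90 nM in the dispensed reagent) was pre-reduced with 400 uM NADPH for 5 min at room temperature, then incubated with compound for 15 min. After 400 uM selenite was added, NADPH fluorescence (Ex 340/Em 450 nm) was followed for 8 min.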
Pin1 inh = blocks the human prolyl isomerase Pin1. Q13526. Pin1 FP peptide displacement, HiFluor488, 10 min. Potency, µM (doses to about 115 µM), for inactives: top-dose activity, negative = inhibition, usual class: inhibitors. 390,000 compounds, 0.009% hits; active = well fitted inhibition curve with a large enough effect in the polarisation, with a control signal flat, not every such curve was filed as active; inconclusive = small, poorly fitted or top-dose-only effect, or effect the other way, or a change in a side signal; inactive = no such curve, though single readings can be large or run the other way; the % refers to the polarisation; note: potency is the fitted concentration of half-maximal effect
Target sequence (Q13526 whole entry, looked up): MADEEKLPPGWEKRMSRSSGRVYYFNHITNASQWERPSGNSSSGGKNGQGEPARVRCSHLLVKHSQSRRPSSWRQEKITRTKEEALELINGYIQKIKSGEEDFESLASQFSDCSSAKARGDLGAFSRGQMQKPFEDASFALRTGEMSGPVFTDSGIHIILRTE
GCN5L2 inh = blocks human GCN5L2 histone acetyltransferase; GCN5L2 HAT assay, ThioGlo1 CoA-SH fluorescence; Potency, µM (top dose mostly 58.9 µM), for the others: at the highest dose activity change, negative = inhibition, usual class: inhibitors; Q92830; 390,000 compounds, 0.21% hits; note: potency is the fitted concentration of half-maximal effect
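ThioGlo1-coupled HAT assay: 20nM GCN5L2, 70uM acetyl-CoA, 75uM H3(1-25) peptide, pH 7.5. Fluorescence read at 340/540nm at start and after 20 min at room temperature.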
GALK inh = blocks human galactokinase activity; P51570; AID 1868; 270,000 compounds, 0.007% hits; Purified GALK, Kinase-Glo residual ATP luminescence; Potency, µM (highest dose often 57.5 µM), without a hit: at the highest dose activity change, negative = inhibition, actives largely listed as inhibitors; note: potency is the fitted concentration of half-maximal effect
Target sequence (P51570 whole entry, looked up): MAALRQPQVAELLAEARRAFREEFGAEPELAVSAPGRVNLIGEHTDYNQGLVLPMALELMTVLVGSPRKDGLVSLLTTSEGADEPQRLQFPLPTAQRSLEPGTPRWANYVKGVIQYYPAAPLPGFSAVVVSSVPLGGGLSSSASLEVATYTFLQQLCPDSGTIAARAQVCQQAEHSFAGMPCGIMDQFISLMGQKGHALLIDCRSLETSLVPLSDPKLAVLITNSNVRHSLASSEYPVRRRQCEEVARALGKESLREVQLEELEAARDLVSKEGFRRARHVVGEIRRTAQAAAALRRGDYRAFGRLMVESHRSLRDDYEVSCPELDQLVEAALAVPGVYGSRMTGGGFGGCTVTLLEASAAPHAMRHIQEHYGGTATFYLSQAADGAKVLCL
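Quantitative HTS: GALK 5 nM, ATP 35 uM, galactose 100 uM, 1 h room temperature, then luciferase-based ATP detection.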
TrxR1 substrate = is turned over as a substrate by rat TrxR1; purified TrxR1 substrate turnover, NADPH consumption readout; Potency, µM (top dose mostly 114 µM), without a hit: top-dose activity change, negative = substrate turnover; 390,000 compounds, 0.01% hits; note: potency is the fitted concentration of half-maximal effect; nearly all actives have a fitted effect of over 50% in size
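Rat TrxR1, dispensed at 90 nM, was prereduced with 400 uM NADPH (final) for 5 min at ~22 deg C, then incubated with compound 15 min before 400 uM selenite. A first-read NADPH fluorescence drop versus no-compound background flagged substrates.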
Giardia killer = Giardia lamblia killing | Giardia lamblia trophozoite viability | activity change, % at 7.66 µM, hits read low | 340,000 compounds, 0.15% hits | AID 540267; in the data active = activity change below about -80%; inconclusive = between about -30% and that limit;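 note: parasites exposed to compound for two days anaerobically before the ATP read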
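ATP-content bioluminescence gauges trophozoite survival. Cells (100/well) receive compound and incubate anaerobically for 48 hrs at 37 deg C; detection reagent follows for 15-30 min at room temperature.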
* marks the source's active call; other numbers are inactive results; i = inactive; ? = inconclusive; . = not tested or not shown; [ ] = dose if it differs, or a comment. Unless noted, calls come from the whole dose curve; as a rule, active = well fitted curve in the direction sought with a large enough effect; inconclusive = small, poorly fitted or top-dose-only effect, or another doubt; inactive = no such curve, though single readings can be large; an effect the other way counts as inactive or inconclusive. % is set by controls: 0 for no effect and ±100 for the full control effect.

SMILES	rTrxR1 inhibitor	Pin1 inh	GCN5L2 inh	GALK inh	TrxR1 substrate	Giardia killer
COc1cc(C#Cc2c(-c3ccccc3)n(C)c3ccccc23)cc(OC)c1	45µM*	31%	2%	.	36%	10
O=C(/C=C/c1ccccc1)CCN1CCCCC1	?	-2%	.	.	-5%[57.1 µM]	13
COc1ccc(NC(=O)c2c(NCc3cccs3)sc3c2CCCC3)cc1	-13%[57.1 µM]	?	-3%	.	-7%[57.1 µM]	.
CCOC(=O)N(C)OC(=O)Nc1ccc(Cl)c(Cl)c1	16µM*	1%	-7%	6%	7%[57.1 µM]	24
COc1ccc(-n2c(=O)c(-c3cccs3)nc3cnc(N(C)C)nc32)cc1	.	.	-15%	.	.	.
O=[N+]([O-])c1ccccc1NCc1ccc(O)c2ncccc12	.	-7%	.	.	.	.
CCN(CC(=O)Nc1ccc2c(c1)OCCO2)C(=O)c1ccc(Cl)cc1Cl	9%	-2%	-5%	.	-3%	0
C/C(=N/NS(=O)(=O)c1ccc(Cl)cc1)c1ccncc1	25µM*	-9%	2%	4%	2%	7
CCOC(=O)c1c(SCCN2CCCC2)n(-c2ccccc2)c(=S)n(-c2ccccc2)c1=O	32µM*	4%	.	.	4%	0
CCOC(=O)c1c2c(n(-c3ccc(OC)cc3)c1C)C(=O)C(=O)c1ccccc1-2	?	-15%	.	.	56µM*	-21
Cc1cc(=O)oc2cc(O)ccc12	50µM*	-4%	?	.	i	?
CC(=O)Nc1ccc(S(=O)(=O)NCCC(=O)OCC(=O)N2CCN(C(=O)c3ccco3)CC2)cc1	?	-8%	-6%	4%	-2%	-6
O=C(CC(C(=O)O)c1ccc(Cl)cc1)c1ccccc1 (stereo not given)	10%	1%	-3%	1%	-1%	-28
Cc1cc(SCC(=O)NC(=O)NCc2ccco2)nc2c(C)cccc12	?	22%	-18%	-1%	6%[57.1 µM]	5
COc1cc(-c2ccc3ncnc(NCc4nc(C)cs4)c3c2)cc(OC)c1OC	.	-7%	.	.	.	.
N#Cc1c(C(F)(F)F)cc(-c2cccs2)nc1SCc1ccc(Cl)nc1	50µM*	8%	-5%	-2%	149%	-2
Oc1ccc[n+](CC(O)c2ccccc2)c1 (stereo not given)	9%[57.1 µM]	?	-1%	.	10%[57.1 µM]	-24
CCc1ccc(CCOc2ccc(CC3SC(=O)NC3=O)cc2)nc1 (stereo not given)	-12%	3%	-12%	.	-3%	5
Cc1ccccc1CS(=O)(=O)c1nnc([C@H](Cc2ccccc2)NC(=O)OC(C)(C)C)o1	0.63µM*	1%	?	1%	0%	-3
CCOc1cc(N2CCOCC2)c(OCC)cc1NC(=O)Cc1ccccc1	10%	0%	-1%	-2%	-4%	-3
COc1ccc(/C=C2\C(=O)ON=C2c2ccccc2)cc1	14µM*	-10%	-13%	-6%	-7%	-4
CC1CCN(C(=O)COC(=O)/C=C/c2ccc(Br)o2)CC1	25µM*	-5%	?	.	-3%	9
Cc1c(Cl)cnc(NC(=O)COC(=O)[C@@H](NC(=O)c2ccco2)C(C)C)c1Cl	11µM*	?	-15%	.	8%	-10
COc1cc(C)c(/C=C/C(C)=C/C=C/C(C)=C/C(=O)O)c(C)c1C	5%	.	25µM*	.	-4%	-2
Nc1ccc(-c2cc3ccccc3oc2=O)cc1	14%[57.1 µM]	-1%	-16%	-1%	5%[57.1 µM]	-2
SMILES	rTrxR1 inhibitor	Pin1 inh	GCN5L2 inh	GALK inh	TrxR1 substrate	Giardia killer
C[N+]1(CC2COC(c3ccccc3)(C3CCCCC3)O2)CCCCC1 (stereo not given)	.	.	22µM*	.	.	.
COc1ccc(-c2cc(=O)c3ccccc3o2)cc1OC	.	.	35µM*	.	.	.
CCn1nnc(NC(=O)c2ccc([N+](=O)[O-])o2)n1	11%[57.1 µM]	0%	-3%	0%	3%[57.1 µM]	-103*
CNC(=S)NNC(=O)c1ccc(=O)n(Cc2ccc(Cl)cc2Cl)c1	-3%[57.1 µM]	0%	-4%	-2%	-2%[57.1 µM]	0
O=C1C2C3C=CC(O3)C2C(=O)N1CC(O)c1ccccc1 (stereo not given)	50µM*	1%	-16%	-2%	5%	20
O=C(Cc1cccs1)N/N=C\c1ccc([N+](=O)[O-])s1	?	-7%	-9%	3%	-2%[57.1 µM]	-85*
O=C(/C=C/c1ccco1)N(Cc1ccc(Cl)cc1)C1CCS(=O)(=O)C1 (stereo not given)	25µM*	-5%	1%	-1%	5%	-7
C/C(=C\c1ccc(C)o1)C(=O)c1c(C)cc(C)[nH]c1=O	50µM*	3%	-22%	-1%	-9%	4
O=C(NC(=S)Nc1cccc2c(O)cccc12)c1ccco1	-32%	-13%	-3%	6%	6%	4
COc1cccc(/C=N/Nc2ncccc2[N+](=O)[O-])c1OC	-5%	1%	-6%	18%	-11%	-5
COC(=O)C1=C[C@@H](C(=O)OC)C2C3=C(C(=O)[C@@]2(C)NC(=O)c2ccccc2)[C@H](c2ccccc2)n2c(=O)n(-c4ccccc4)c(=O)n2[C@@H]3C1 (stereo not given in full)	10%	13%	.	.	-1%	-4
Nc1nc(Br)c2c(F)cccc2c1-c1ccc(Cl)cc1	5.6µM*	4%	-2%	0%	13%	16
O=c1[nH]cnc2c1cnn2Cc1ccccc1Cl	25%	0%	0%	.	3%	26
CCN(CC)c1cc(NCCO)c([N+](=O)[O-])c2nonc12	-11%	-5%	-4%	5%	-13%	19
Brc1ccc[n+](CCC2CCCCC2)c1	-8%	.	.	.	-3%	.
CCOC(=O)CSc1[nH]c2cc(OC)ccc2c1[N+](=O)[O-]	-53%	0%	-1%	0%	12%[57.1 µM]	-8
COc1ccc(CC(=O)Nc2ncc([N+](=O)[O-])s2)cc1OC	-14%[57.1 µM]	-8%	4%	1%	-19%[57.1 µM]	-89*
Cc1cccc(NC(=O)Cc2ccc(NC3=NC4CS(=O)(=O)CC4S3)cc2)c1 (stereo not given)	10%[57.1 µM]	3%	22µM*	.	2%[57.1 µM]	-13
O=[N+]([O-])c1ccc(/C=N/Nc2nc(N3CCCCC3)nc(N3CCCCC3)n2)o1	?	32%	-7%	-4%	-13%	-84*
CC(=O)Nc1ccc(SCC(CC(C)C)N2CCN(C)CCC2=O)cc1 (stereo not given)	0%	0%	.	.	-3%	6
CCN1CCN(c2cc(C)c3cc(NC(=O)c4cc(Br)ccc4Cl)ccc3n2)CC1	12%	9%	0%	.	10%[2.29 µM]	.
CC[C@@]1(O)C[C@H](O[C@H]2C[C@@H](N(C)C)[C@@H](O[C@H]3C[C@@H](O)[C@@H](O[C@H]4CCC(=O)[C@@H](C)O4)[C@@H](C)O3)[C@@H](C)O2)c2c(cc3c(c2O)C(=O)c2c(O)cccc2C3=O)[C@H]1C(=O)OC	.	.	-8%	.	.	.
CCOc1ccccc1NC(=O)c1c(NC(=O)COc2ccccc2)sc2c1CCCCC2	-1%	-3%	1%	.	1%	.
O=[N+]([O-])c1ccc(Sc2nnnn2-c2ccccc2)nc1	13µM*	0%	-14%	6%	-2%[57.1 µM]	-3

Screening data (PubChem)
